From PubChem BioAssay AID743398 (Broad Institute, 2014) come the findings set out here.

Out of some 300,000 compounds screened, about 3,600 (1.2%) were called active. Only a selection was taken, and actives are over-represented in it overall. Values without a mark were called inactive. Cut-off read from the data, not from the text of the source: active = activation above about 30% (passing the limit was not always enough); inconclusive = no clear call, values can overlap the other calls.

This assay in a line: activation of beta-catenin signaling reporter – cell-based, plate reader, single point, primary screen (AID 743398).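 Note: 0% = neutral control wells and 100% = positive control wells.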 Particulars: Wnt/beta-catenin reporter cell assay, activator, at 9.35 µM, stronger effect = higher value.
On to `Cc1ccc(CSc2nnc(-c3cnccn3)n2C)cc1`, for which the activation is 2.04%. `CCNC(=O)C1(C)CCCN1C(=O)c1ccc(N(C)C)cc1` (stereo not given): the activation is -4.12%.

On to `O=C(CSc1ccc([N+](=O)[O-])cn1)Nc1ccc(N2CCOCC2)c(Cl)c1`, for which the activation was -0.66%. Then `O=C(NCCC1=CCCCC1)c1ccc(Cl)c([N+](=O)[O-])c1`, with 12.3%; and `Cc1ccc(-c2cnc(C(O)c3cc(Cl)cc(Cl)c3)[nH]2)cc1` (stereo not given), with -5.54%. To `COc1ccc(NC(=O)C2Cc3c(-c4cccc(NC(C)=O)c4)ccnc3O2)cc1OC` (stereo not given) belongs -0.676%; to `COc1ccc(Sc2ccc(NC(=O)c3cccc(Cl)c3)cc2C#N)cc1`, -0.516%. To `O=C(CNC(=O)c1ccccc1F)c1ccc(Br)cc1` belongs 39% (active); to `O=C(c1ccc(F)cc1)n1cc(C(=S)N2CCOCC2)c2ccccc21`, -0.566%. With `CCN(CC)CCCNC(=O)COc1ccc2oc3c(c2c1)CCCC3`, the activation is -0.131%. Consider `Cc1nn(-c2ccc([N+](=O)[O-])cc2)c(N)c1-c1ccccc1`, for which the activation is 37.5% (active). As to `O=[N+]([O-])c1ccc(CN2CC(N3CCC(c4ccccc4)CC3)CS2(=O)=O)cc1` (stereo not given), the activation was -1.72%. For `Cc1ccc(NC(=O)c2c(NC(=O)CCC(=O)O)sc3c2CCCCC3)cc1`, the activation is 29.5%. For `CCCNC(=O)C1(C)CCCN(Cc2cccc(C(F)(F)F)c2)C1` (stereo not given), the activation is -4.42%. For `CSc1ccc(CN2CCC2(C)C(=O)NCc2ccccc2Br)cc1` (stereo not given), the activation was -0.564%. To `Cc1ccc(Nc2nc(-c3ccc(O)cc3O)cs2)nc1` belongs 59.5% (active); to `N#CC1=C(N)N(c2ccccc2)C2=C(C(=O)CCC2)C1c1ccccc1` (stereo not given), -0.648%; to `CC1CCCCC1NC(=O)Cn1c(=O)cnc2ccccc21` (stereo not given), -3.58%. For the compound `Cc1ccccc1-c1nc(NC(C)C)nc2cc(-c3ccccc3)sc12`, the activation was -8.66%. To `COC(=O)c1sccc1NC(=O)c1ccc(Cl)cc1` belongs -0.421%; to `COc1ccc(C2=Nc3ccccc3NC(=O)C2N(C(=O)c2cc3ccccc3[nH]2)c2ccccc2)cc1` (stereo not given), 23.9%; to `Cc1ccc(NC(=O)N2c3ccccc3SC2c2ccco2)c(C)c1` (stereo not given), 4.58%. Then `O=C(COc1ccc2oc3c(c2c1)CCCC3)Nc1ccccn1`, with 39.6% (active); and `COC(=O)[C@]12C[C@H](CC(=O)NCCc3ccccc3OC)C(=O)N(Cc3ccccc3)C1=C[C@H](C(C)C)O[C@@H]2C1CC1`, with -2.31%; and `CCOC(=O)N(C)c1c(CC)nc2c(OCc3ccccc3C(=O)OC)cccn12`, with 4.08%.

Turning to `C[C@H](O)[C@@H]1CN2CCc3ccc(-c4ccc5c(c4)OCO5)cc3[C@@H]2C[C@@H]1N(C)C(=O)C1CCCCC1`, the activation was 23.5%. Take `c1c2c(cc3sc(N4CCCCC4)nc13)OCCO2`: the activation is 1.11%.

`COc1ccccc1Cc1c(-c2ccc(F)cc2)nc2ccc(C)cn12`: the activation was 13%.

Turning to `Cc1cccc(OCC(=O)Nc2ccccc2F)c1`, the activation is 22.2%. Then `O=C(c1ccco1)N1CCN(C(=O)c2cc(-c3ccccc3F)no2)CC1`, with 1.22%; and `CC1Cc2ccccc2N1CC(=O)Nc1ccc(S(N)(=O)=O)cc1` (stereo not given), with 39% (active).

With `COc1cc(OC)cc(-c2c(-c3ccc(F)cc3)c3cc(-c4ccc5cc[nH]c5c4)ccc3n2C)c1`, the activation is -17.5%. Then `COc1ccc(N=Nc2ccc(O)c(P(=O)(c3ccccc3)c3ccccc3)c2)cc1`, with 1.19%; and `CC1(C)OC(=O)C2=C(CC(CCc3ccccc3)OC2c2ccc(Cl)cc2)O1` (stereo not given), with -2.32%. For `CN(C)c1ccc(CSc2ccccc2)cc1`, the activation is 2.13%.

As for `CCOC(=O)[C@]12CCCC=C1N(Cc1ccc(Cl)cc1Cl)C(=O)[C@H](CC(=O)N1CCCCC1)C2`, the activation is -0.046%. To `COc1cccc(CNC(=O)[C@H]2CCCN2C(=O)[C@H]2CCCN2C(=O)C2CCCCC2)c1` belongs 0.974%; to `O=C(NCc1cccnc1)c1cccc(-c2cc3ccccc3oc2=O)c1`, -9.13%.

For the compound `Cc1ccc(NC(=O)c2sccc2C)cc1[N+](=O)[O-]`, the activation was 44.6% (active). In the case of `COc1ccc(C(C)(O)c2nc(-c3cc(F)cc(F)c3)cs2)cc1` (stereo not given), the activation was -1.38%.

Regarding `c1cnc(N2CCN(c3ccc4ccccc4n3)CC2)nc1`, the activation was 36.8% (active).

For `COc1ccc(-c2csc(Nc3cccc(C)n3)n2)cc1OC`, the activation was 50% (active). Then `CC(NC(=O)COC(=O)c1cc(=O)[nH]c2ccccc12)c1ccccc1` (stereo not given), with -11.1%; and `Cc1nc(NC(=O)C23CCC(C)(C(=O)O2)C3(C)C)sc1C` (stereo not given), with -2.53%; and `Cc1c(C(=O)Nc2ccccn2)oc2ccc(Br)cc12`, with 34.7% (active). To `CCc1noc(C)c1C(=O)Nc1nc2ccc(OC)cc2s1` belongs 9.85%. Then `O=S1(=O)c2ccc(Br)cc2-n2nncc2CN1Cc1cccc(Cl)c1`, with -0.853%; and `Cc1ccc(F)c(S(=O)(=O)NC(=O)C2(C)CCN2C(=O)c2ccco2)c1` (stereo not given), with -0.487%; and `Cn1c(CCN2CCCC2)nc2cc(NS(=O)(=O)c3ccccc3)ccc21`, with 2.48%.

Consider `Oc1cccc2cc(-c3ccncc3)cnc12`, for which the activation was 4.6%. To `COc1ccc(Cc2nc3ccc(C(=O)NCC4CCOCC4)cc3o2)cc1OC` belongs 7.09%. Then `O=C(CSC(=S)N1CCOCC1)c1ccccc1`, with 9.4%; and `Brc1ccc(C2CC(c3ccccc3)=Nc3ccccc3N2)cc1` (stereo not given), with 63.6% (active); and `COc1ccc(CNC(=O)c2ccc(-c3cccnc3)c3ccoc23)cc1OC`, with -3.07%. To `Cc1ccccc1C(=O)N[C@H](C(=O)N1CCC[C@H]1C(=O)NCc1ccccc1)C(C)C` belongs -3.2%.

As for `C=CCc1cccc2cc(C(=O)Nc3ccc(NC(C)=O)cc3)c(=O)oc12`, the activation is 39.5% (active). To `COc1ccc(C(=O)Nc2ccccc2C(=O)N/N=C/c2ccc(O)c(OC)c2)cc1` belongs -6.14%; to `CC(C)c1cc(C(=O)N(C)C2CCCN(Cc3ccccc3F)C2)n(C)n1` (stereo not given), -4.84%; to `COC(=O)c1ccc2nc(-c3ccc(Cl)cc3)c(Cc3cccc(F)c3)n2c1`, 11.3%. Then `NC(=O)c1ccccc1N(Cc1ccccc1)S(=O)(=O)c1ccccc1`, with 30% (active).
